Results taken from PubChem BioAssay (NCI).
This is part of a sample that, as a whole, favours compounds with a hit. Of some 79,000 tested, about 15% had one in any assay. The source made the active and inactive calls. No stated cut-off is given here; in the data, active means growth inhibition above about 70%; inactive means the rest.

How the values were obtained:
[1] = NCI Yeast Anticancer Drug Screen. Data for the rad52 strain (AID 147);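 further: 0% = growth of vehicle-treated control cultures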; conditions: S. cerevisiae rad52 mutant growth inhibition, active compounds read high
In short: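 Yeast strain carrying a DNA damage repair alteration was exposed to test compounds. Growth inhibition was measured relative to vehicle-treated controls.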

[2] = NCI Yeast Anticancer Drug Screen. Data for the wt1 strain (AID 149);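 further: 0% = growth of vehicle-treated wt1 cultures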; conditions: S. cerevisiae wt1 strain (SPY 50644) growth inhibition, active compounds read high
In short: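 Compounds are added to wt1 yeast cultures. Growth is then measured. Inhibition is expressed relative to vehicle-treated controls.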

[3] = NCI Yeast Anticancer Drug Screen. Data for the rad50EPP+ strain (AID 151);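 further: 0% = growth of vehicle-treated control cultures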; conditions: S. cerevisiae rad50 mutant strain, active compounds read high
In short: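 Yeast strain carrying rad50 alteration (rad50EPP+) exposed to compounds; growth inhibition measured relative to vehicle-treated controls.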

[4] = NCI Yeast Anticancer Drug Screen. Data for the mgt1 strain (AID 153); conditions: S. cerevisiae mgt1 mutant growth inhibition, active compounds read high
In short: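 Yeast mgt1 strain (DNA repair/cell-cycle alteration panel) exposed to compounds; growth inhibition measured relative to vehicle-treated controls.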

[5] = NCI Yeast Anticancer Drug Screen. Data for the rad50 strain (AID 155);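 further: 0% = growth of vehicle-only cultures of the same strain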; conditions: S. cerevisiae rad50 strain growth inhibition, active compounds read high
In short: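 Inhibition values express reduced yeast growth in compound-treated cultures relative to vehicle-treated controls.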

[6] = NCI Yeast Anticancer Drug Screen. Data for the mec2-1 strain (AID 157); conditions: S. cerevisiae mec2-1 strain, active compounds read high
In short: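 mec2-1 yeast strain, carrying an alteration in DNA damage repair or cell cycle control, was exposed to compounds; growth inhibition was measured relative to vehicle-treated controls.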

[7] = NCI Yeast Anticancer Drug Screen. Data for the rad14 strain (AID 159);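 further: 0% = growth of vehicle-treated control cultures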; conditions: S. cerevisiae rad14 strain growth inhibition, active compounds read high
In short: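 A mutant yeast strain defective in DNA damage repair is treated with compound; inhibition of its growth is scored against untreated, vehicle-exposed cultures.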

[8] = NCI Yeast Anticancer Drug Screen. Data for the sgs1 mgt1 strain (AID 161);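 further: 0% = growth of cultures given vehicle only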; conditions: S. cerevisiae sgs1 mgt1 strain, active compounds read high
In short: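 Percent growth inhibition was derived by comparing compound-exposed mutant yeast with vehicle-exposed cultures. The strain carries alterations in DNA damage repair.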

[9] = NCI Yeast Anticancer Drug Screen. Data for the CLN2oe strain (AID 163);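 further: 0% = growth of vehicle-only control cultures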; conditions: S. cerevisiae CLN2oe strain, active compounds read high
In short: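 Yeast cells carrying a defined cell-cycle control alteration were exposed to test compounds. Growth inhibition was scored against vehicle-treated control cultures.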

[10] = NCI Yeast Anticancer Drug Screen. Data for the cln2 rad14 strain (AID 165);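 further: 0% = growth equal to vehicle treated cultures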; conditions: S. cerevisiae cln2 rad14 strain, active compounds read high
In short: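 Yeast carrying cln2 and rad14 alterations (cell cycle control and DNA damage repair) were exposed to compounds. Growth inhibition was measured against vehicle-treated controls.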

[11] = NCI Yeast Anticancer Drug Screen. Data for the bub3 strain (AID 167); conditions: S. cerevisiae bub3 mutant strain, active compounds read high
In short: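 Steps: expose the mutant yeast strain to compound; grow alongside vehicle-treated cultures; measure growth; express inhibition against the vehicle cultures.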

[12] = NCI Yeast Anticancer Drug Screen. Data for the wt2 strain (AID 169);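 further: 0% = growth of vehicle-treated yeast cultures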; conditions: S. cerevisiae wt2 strain growth inhibition, active compounds read high
In short: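 Yeast cells were exposed to test compounds, and growth inhibition was measured relative to vehicle-treated controls.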

[13] = NCI Yeast Anticancer Drug Screen. Data for the mlh1 strain (AID 171);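 further: 0% = growth of vehicle-treated control cultures of the same strain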; conditions: S. cerevisiae mlh1 strain growth inhibition, active compounds read high
In short: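 Yeast carrying a defined genetic alteration in DNA damage repair or cell cycle control were exposed to test compounds. Growth inhibition was measured relative to vehicle-treated controls.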

[14] = NCI Yeast Anticancer Drug Screen. Data for the sgs1 strain (AID 173);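 further: 0% = growth of vehicle-only control cultures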; conditions: S. cerevisiae sgs1 mutant, active compounds read high
In short: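 Yeast mutant strains carrying defined defects in DNA damage repair or cell cycle control were exposed to test compounds. Growth inhibition was scored against vehicle-treated controls.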

[15] = NCI Yeast Anticancer Drug Screen. Data for the mlh1 rad18 strain (AID 175); conditions: S. cerevisiae mlh1 rad18 strain growth inhibition, active compounds read high
In short: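 Growth inhibition of the yeast strain was measured after compound exposure and expressed relative to vehicle-treated controls. The strain carries defined defects in DNA damage repair.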

[16] = NCI Yeast Anticancer Drug Screen. Data for the rad18 strain (AID 177); conditions: S. cerevisiae rad18 mutant growth inhibition, active compounds read high
In short: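 Yeast carrying a defined DNA damage repair alteration were exposed to compounds. Growth inhibition was expressed relative to vehicle-treated controls.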

[17] = at 5.0 µM (retest, dose inferred, filed as 0.5)
[18] = at 50.0 µM (retest, dose inferred, filed as 5.0)

Measured: growth inhibition

O=c1[nH]c2ccccc2c2nc3ccccc3n12
active: [1]; at 33.0 µM 72% | [1]; at 100.0 µM 70% | [3]; at 33.0 µM 90% | [3]; at 100.0 µM 92% | [5]; at 11.0 µM 77% | [5]; at 33.0 µM 78% | [5]; [18] 94% | [5]; at 100.0 µM 88% | [6]; [18] 97% | [11]; [18] 74% | [15]; [18] 86%
inactive: [1]; at 1.2 µM -43% | [1]; at 3.7 µM -34% | [1]; at 11.0 µM 8% | [2]; at 1.2 µM -39% | [2]; at 3.7 µM -44% | [2]; at 11.0 µM -8% | [2]; at 33.0 µM 3% | [2]; at 100.0 µM -17% | [3]; at 1.2 µM 10% | [3]; at 3.7 µM 16% | [3]; at 11.0 µM 48% | [4]; at 1.2 µM -34% | [4]; at 3.7 µM -14% | [4]; at 11.0 µM 26% | [4]; at 33.0 µM 40% | [4]; at 100.0 µM 8% | [5]; at 1.2 µM -17% | [5]; at 3.7 µM -6% | [5]; [17] 51% | [5]; at 50.0 µM 15.6% | [6]; at 1.2 µM -48% | [6]; at 3.7 µM -50% | [6]; [17] 62% | [6]; at 11.0 µM -41% | [6]; at 33.0 µM -42% | [6]; at 50.0 µM 12.7% | [6]; at 100.0 µM 12% | [7]; at 1.2 µM -39% | [7]; at 3.7 µM -43% | [7]; at 11.0 µM -50% | [7]; at 33.0 µM 7% | [7]; at 100.0 µM -8% | [8]; [17] -17% | [8]; [18] 22% | [9]; at 1.2 µM 12% | [9]; at 3.7 µM -2% | [9]; at 11.0 µM 15% | [9]; at 33.0 µM 40% | [9]; at 100.0 µM 26% | [10]; [17] 33% | [10]; [18] 59% | [11]; at 1.2 µM -11% | [11]; at 3.7 µM 5% | [11]; [17] 45% | [11]; at 11.0 µM 11% | [11]; at 33.0 µM 60% | [11]; at 100.0 µM 42% | [12]; at 1.2 µM -53% | [12]; at 3.7 µM -47% | [12]; at 11.0 µM -47% | [12]; at 33.0 µM -15% | [12]; at 100.0 µM 26% | [13]; at 1.2 µM -40% | [13]; at 3.7 µM -22% | [13]; at 11.0 µM -14% | [13]; at 33.0 µM 38% | [13]; at 100.0 µM 37% | [14]; at 1.2 µM -43% | [14]; at 3.7 µM -58% | [14]; at 11.0 µM -64% | [14]; at 33.0 µM 23% | [14]; at 100.0 µM -14% | [15]; [17] 49% | [15]; at 50.0 µM 47.1% | [16]; at 1.2 µM -29% | [16]; at 3.7 µM -22% | [16]; at 11.0 µM -20% | [16]; at 33.0 µM 27% | [16]; at 100.0 µM 9%
